Experimental data: PubChem BioAssay (NCI)
This is part of a sample that, as a whole, favours compounds with a hit. Of some 83,000 tested, about 20% had one in any assay.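 Compound tested at a single concentration for 48 hours in 96-well plates; a percent growth value below 10 was scored as active.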 Values without a mark were called inactive.

system: HOP-62 NSCLC; experiment: NCI-60 one-dose screen, 48 h (100 = growth as untreated, 0 = no growth, -100 = all killed); settings: 10 µM

SMILES | growth
O=[N+]([O-])C1CC2C=CC1C2 (centres undefined) | 93.3%
COc1ccc(C2CC(c3ccc(-c4ccccc4)cc3)=NN2c2ccc(S(N)(=O)=O)cc2)cc1 (centres undefined) | 90.8%
O=C(Nc1cccc(F)c1)Nc1cccc(Cl)c1 | 99.6%
COc1cc(/C=C2\C(=O)Nc3cc(C)c(O)cc32)cc(OC)c1OC | 85.7%
COC(=O)c1ccc(Cn2ccc(=O)[nH]c2=O)cc1 | 106%
Nc1nc2c(ncn2C2OC3COP(=O)(O)OC4C(COP(=O)(O)OC2C3O)OC(n2cnc3c(N)ncnc32)C4O)c(=O)[nH]1 (centres undefined) | 94%
COc1cccc(C(=O)NNc2nc(N3CCN(C4CCCCC4)CC3)nc(N3CCN(C(c4ccccc4)c4ccccc4)CC3)n2)c1 | 45.2%
O=C(CCCC(=O)N/N=C/c1cc(Cl)ccc1O)N/N=C\c1cc(Cl)ccc1O | 24.1%
COc1ccc2nc(/C=C/c3ccc(N(C)C)cc3)sc2c1 | 108%
O=c1cc(CSc2nnc(-c3ccccc3)n2-c2ccc(F)cc2)c2ccc3ccccc3c2o1 | 92.8%
O=C(O)CCCCSCCCCC(=O)O | 95.8%
C#C[C@]1(O)CC[C@H]2[C@@H]3CC[C@H]4CC(F)(F)CC[C@]4(C)[C@H]3CC[C@@]21C | 67.5%
O=C(OCC1OC(n2cc(C(F)(F)F)c(=O)[nH]c2=O)CC1OC(=O)c1ccc([N+](=O)[O-])cc1)c1ccc([N+](=O)[O-])cc1 (centres undefined) | 75.9%
COC(=O)c1cnc2c(c1)Oc1ccc(Cl)cc1-c1cc(C)nn1-2 | 68.3%
